“And” between values parts separate entries of the source, which are not always exact repeats. Identical values can stand only once. Some compounds were tested as several samples or in several runs, with calls that do not always agree. The source made the active and inactive calls. The calls were made as follows: active = hit-call score of the fitted dose curve at least 0.9, where 1 is the maximum; inactive = score below 0.9.

Here are results for 3 compounds from PubChem BioAssay (EPA / NIEHS).

Holding throughout (conditions): mRNA level, 48 h; actives raise or lower the signal
Read-out in test [1]: Cytochrome P450 4A22 (Homo sapiens) (UniProt Q5TCH4)
The test is described as follows: LTEA_HepaRG_CYP4A22: Life Technologies and Expression Analysis (LTEA) Assay for Cytochrome P450 4A22 (CYP4A22) using HepaRG (AID 2283495). Summed up:
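HepaRG, 48 h post-plating -> serum-free induction medium; dosed 48 h, duplicate, 8 conc. (100 uM top, half-log), 0.5% DMSO. Readout: CYP4A22 mRNA by qRT-PCR, ACTB/GAPDH/POLR2A normalization; gain/loss fit relative to DMSO.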

Read-out in test [2]: Cytochrome P450 7A1 (Homo sapiens) (UniProt P22680)
The experiment in a line: LTEA_HepaRG_CYP7A1: Life Technologies and Expression Analysis (LTEA) Assay for Cytochrome P450 7A1 (CYP7A1) using HepaRG (AID 2283496). In short, it runs like this: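 Using 0.5% DMSO as vehicle and baseline, chemicals were tested in duplicate over an 8-point range from 100 uM on HepaRG cells for 48 h; qRT-PCR signals were normalised to ACTB, GAPDH and POLR2A.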

Read-out in test [3]: Glutathione S-Transferase (GSTA2), GSTA2 (gene 2939)
The experiment in a line: LTEA_HepaRG_GSTA2: Life Technologies and Expression Analysis (LTEA) Assay for Glutathione S-Transferase (GSTA2) using HepaRG (AID 2283497). Summed up:
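qRT-PCR readout of GSTA2 transcript, normalized to three housekeeping genes, fitted bidirectionally against 0.5% DMSO baseline. Differentiated HepaRG cells received compound for 48 h at 8 concentrations (top 100 uM, half-log steps).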

Read-out in test [4]: growth arrest and DNA damage 45 (GADD45G), GADD45G (gene 10912)
The test is described as follows: LTEA_HepaRG_GADD45G: Life Technologies and Expression Analysis (LTEA) Assay for growth arrest and DNA damage 45 (GADD45G) using HepaRG (AID 2283499). In short, it runs like this: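 HepaRG, 48 h exposure, top 100 uM, half-log 8-point series, 0.5% DMSO vehicle, duplicates. Readout: GADD45G transcript by qRT-PCR (Fluidigm array), housekeeping-normalised (ACTB/GAPDH/POLR2A). Bidirectional curve fit vs DMSO baseline.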

Read-out in test [5]: Glutamate-cysteine ligase regulatory (GCLM), GCLM (gene 2730)
The experiment in a line: LTEA_HepaRG_GCLM: Life Technologies and Expression Analysis (LTEA) Assay for Glutamate-cysteine ligase regulatory (GCLM) using HepaRG (AID 2283500). In short, it runs like this: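 HepaRG, 48 h dosing, 100 uM top, half-log x8, 0.5% DMSO vehicle. Readout: GCLM mRNA by TaqMan qRT-PCR, housekeeping-normalized (ACTB/GAPDH/POLR2A). Curves fit bidirectionally vs DMSO baseline.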

Read-out in test [6]: Heat shock 70 kDa protein 1 (HSPA1A), gene 3303
The experiment in a line: LTEA_HepaRG_HSPA1A: Life Technologies and Expression Analysis (LTEA) Assay for Heat shock 70 kDa protein 1 (HSPA1A) using HepaRG (AID 2283502). In short, it runs like this:
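HepaRG, 48 h exposure, 8-pt half-log CRC from 100 uM in 0.5% DMSO, duplicates. Readout: TaqMan qRT-PCR of HSPA1A mRNA, housekeeping-normalized (ACTB/GAPDH/POLR2A). Bidirectional fit vs 0.5% DMSO baseline.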

Read-out in test [7]: Hypoxia-inducible factor 1-alpha (Homo sapiens) (UniProt Q16665)
The experiment in a line: LTEA_HepaRG_HIF1A: Life Technologies and Expression Analysis (LTEA) Assay for Hypoxia-inducible factor 1 (HIF1A) Trancription factor using HepaRG (AID 2283503). Summed up:
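Gain- or loss-of-signal HIF1A mRNA changes are fitted against a DMSO baseline. HepaRG cultures receive eight concentrations, highest 100 uM, for 48 h in serum-free induction medium with 0.5% DMSO.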

Read-out in test [8]: 3-Hydroxy-3-Methylglutaryl-CoA Synthase 2 (HMGCS2), HMGCS2 (gene 3158)
The test is described as follows: LTEA_HepaRG_HMGCS2: Life Technologies and Expression Analysis (LTEA) Assay for 3-Hydroxy-3-Methylglutaryl-CoA Synthase 2 (HMGCS2) using HepaRG (AID 2283504). In short, it runs like this: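 qRT-PCR read-out of HMGCS2 transcript, normalised to three housekeeping genes, in HepaRG cells after 48 h chemical exposure. Eight-point curves from 100 uM, half-log dilutions, 0.5% DMSO vehicle; gain or loss fitted relative to DMSO baseline.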

Read-out in test [9]: HGF (gene 3082)
The experiment in a line: LTEA_HepaRG_HGF: Life Technologies and Expression Analysis (LTEA) Assay for Hepatocyte Growth Facto (HGF) using HepaRG (AID 2283505). In short, it runs like this: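 HepaRG, 48 h dosing, 8-pt half-log series from 100 uM in 0.5% DMSO, duplicates. Readout: TaqMan qRT-PCR of HGF mRNA, housekeeping-normalized; bidirectional curve fit vs DMSO baseline.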

Read-out in test [10]: Insulin Like Growth Factor 1 (IGF1), IGF1 (gene 3479)
The test is described as follows: LTEA_HepaRG_IGF1: Life Technologies and Expression Analysis (LTEA) Assay for Insulin Like Growth Factor 1 (IGF1) using HepaRG (AID 2283506). Summed up:
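qRT-PCR readout of IGF1 mRNA, normalized to three housekeeping genes, after 48 h chemical exposure of HepaRG cells. Concentrations: 8-point half-log series, top 100 uM, 0.5% DMSO vehicle. Gain or loss fitted against DMSO baseline.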

Read-out in test [11]: Intercellular Adhesion Molecule 1 (ICAM1), ICAM1 (gene 3383)
The test is described as follows: LTEA_HepaRG_ICAM1: Life Technologies and Expression Analysis (LTEA) Assay for Intercellular Adhesion Molecule 1 (ICAM1) using HepaRG (AID 2283507). Summed up:
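HepaRG, 48 h exposure, 8-pt half-log series from 100 uM, 0.5% DMSO vehicle, duplicates. Readout: TaqMan qRT-PCR mRNA, housekeeping-normalized (ACTB/GAPDH/POLR2A). Bidirectional curve fit vs DMSO baseline.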

Read-out in test [12]: Interleukin 6 Receptor (IL6R), IL6R (gene 3570)
The experiment in a line: LTEA_HepaRG_IL6R: Life Technologies and Expression Analysis (LTEA) Assay for Interleukin 6 Receptor (IL6R) using HepaRG (AID 2283510). In short, it runs like this:
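HepaRG, 48 h exposure, 8-pt half-log series, top 100 uM, 0.5% DMSO vehicle, duplicates. Read-out: TaqMan qRT-PCR of IL6R transcript, housekeeping-gene normalized. Gain or loss fitted relative to DMSO baseline.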

Read-out in test [13]: Potassium channel subfamily K member 1 (KCNK1), KCNK1 (gene 3775)
The experiment in a line: LTEA_HepaRG_KCNK1: Life Technologies and Expression Analysis (LTEA) Assay for Potassium channel subfamily K member 1 (KCNK1) using HepaRG (AID 2283511). Summed up:
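HepaRG, 48 h exposure, 8-pt half-log series top 100 uM, 0.5% DMSO vehicle, duplicates. Readout: KCNK1 transcript by qRT-PCR (Fluidigm array), housekeeping-normalized; bidirectional curve fit relative to DMSO baseline.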

Read-out in test [14]: Keratin 19 (KRT19), KRT19 (gene 3880)
The experiment in a line: LTEA_HepaRG_KRT19: Life Technologies and Expression Analysis (LTEA) Assay for Keratin 19 (KRT19) using HepaRG (AID 2283512). Summed up: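 HepaRG, 48 h chemical exposure, 8-pt half-log CRC from 100 uM, 0.5% DMSO vehicle, duplicates. Readout: TaqMan qRT-PCR of KRT19 mRNA, housekeeping-normalized (ACTB/GAPDH/POLR2A). Bidirectional fit vs DMSO baseline.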

Read-out in test [15]: Lipase C (LIPC), LIPC (gene 3990)
The experiment in a line: LTEA_HepaRG_LIPC: Life Technologies and Expression Analysis (LTEA) Assay for Lipase C (LIPC) using HepaRG (AID 2283514). In short, it runs like this: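 HepaRG, 48 h exposure, 8-pt half-log series from 100 uM in 0.5% DMSO, duplicates. Readout: LIPC mRNA by Fluidigm qRT-PCR, housekeeping-normalized (ACTB/GAPDH/POLR2A). Gain or loss fitted bidirectionally against DMSO baseline.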

Read-out in test [16]: Lipoprotein lipase (LPL), LPL (gene 4023)
The experiment in a line: LTEA_HepaRG_LPL: Life Technologies and Expression Analysis (LTEA) Assay for Lipoprotein lipase (LPL) using HepaRG (AID 2283515). In short, it runs like this:
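HepaRG, 48 h exposure, 8-pt half-log dilutions from 100 uM, 0.5% DMSO vehicle, duplicates; qRT-PCR (Fluidigm array) of LPL mRNA vs housekeeping genes; bidirectional curve fit relative to DMSO baseline.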

Read-out in test [17]: MicroRNA 122 (MIR122), gene 406906
The experiment in a line: LTEA_HepaRG_MIR122: Life Technologies and Expression Analysis (LTEA) Assay for MicroRNA 122 (MIR122) using HepaRG (AID 2283516). Also: the transcript read is the microRNA miR-122. In short, it runs like this:
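qRT-PCR read-out (TaqMan, Fluidigm array), normalized to three housekeeping genes; HepaRG cells dosed 48 h at 8 concentrations up to 100 uM in 0.5% DMSO, duplicate; gain or loss fitted against DMSO baseline.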

Read-out in test [18]: matrix metalloproteinase-10 (MMP10), MMP10 (gene 4319)
The experiment in a line: LTEA_HepaRG_MMP10: Life Technologies and Expression Analysis (LTEA) Assay for matrix metalloproteinase-10 (MMP10) using HepaRG (AID 2283517). In short, it runs like this:
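Transcript levels come from Fluidigm qRT-PCR normalized to three housekeeping genes, with curves fitted bidirectionally against 0.5% DMSO. Human HepaRG cells were dosed for 48 hours at concentrations up to 100 uM.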

Read-out in test [19]: MYC, MYC (gene 4609)
The test is described as follows: LTEA_HepaRG_MYC: Life Technologies and Expression Analysis (LTEA) Assay for MYC using HepaRG (AID 2283518). In short, it runs like this: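 qRT-PCR read-out of MYC transcript (Fluidigm TaqMan, housekeeping-normalized) after 48 h chemical exposure of HepaRG cells; eight concentrations, top 100 uM, half-log steps. Bidirectional curve fitting against 0.5% DMSO vehicle baseline.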

Read-out in test [20]: Insulin-like growth factor-binding protein 1 (IGFBP1), IGFBP1 (gene 3484)
The test is described as follows: LTEA_HepaRG_IGFBP1: Life Technologies and Expression Analysis (LTEA) Assay for Insulin-like growth factor-binding protein 1 (IGFBP1) using HepaRG (AID 2283508). Summed up: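 qRT-PCR mRNA read-out (TaqMan, Fluidigm array), normalised to three housekeeping genes; HepaRG cells, 48 h exposure, 8-pt half-log series from 100 uM, 0.5% DMSO vehicle; bidirectional curve fit vs DMSO baseline.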

Hypoxia-inducible factor 1-alpha (Homo sapiens), sequence (Q16665 whole entry, looked up): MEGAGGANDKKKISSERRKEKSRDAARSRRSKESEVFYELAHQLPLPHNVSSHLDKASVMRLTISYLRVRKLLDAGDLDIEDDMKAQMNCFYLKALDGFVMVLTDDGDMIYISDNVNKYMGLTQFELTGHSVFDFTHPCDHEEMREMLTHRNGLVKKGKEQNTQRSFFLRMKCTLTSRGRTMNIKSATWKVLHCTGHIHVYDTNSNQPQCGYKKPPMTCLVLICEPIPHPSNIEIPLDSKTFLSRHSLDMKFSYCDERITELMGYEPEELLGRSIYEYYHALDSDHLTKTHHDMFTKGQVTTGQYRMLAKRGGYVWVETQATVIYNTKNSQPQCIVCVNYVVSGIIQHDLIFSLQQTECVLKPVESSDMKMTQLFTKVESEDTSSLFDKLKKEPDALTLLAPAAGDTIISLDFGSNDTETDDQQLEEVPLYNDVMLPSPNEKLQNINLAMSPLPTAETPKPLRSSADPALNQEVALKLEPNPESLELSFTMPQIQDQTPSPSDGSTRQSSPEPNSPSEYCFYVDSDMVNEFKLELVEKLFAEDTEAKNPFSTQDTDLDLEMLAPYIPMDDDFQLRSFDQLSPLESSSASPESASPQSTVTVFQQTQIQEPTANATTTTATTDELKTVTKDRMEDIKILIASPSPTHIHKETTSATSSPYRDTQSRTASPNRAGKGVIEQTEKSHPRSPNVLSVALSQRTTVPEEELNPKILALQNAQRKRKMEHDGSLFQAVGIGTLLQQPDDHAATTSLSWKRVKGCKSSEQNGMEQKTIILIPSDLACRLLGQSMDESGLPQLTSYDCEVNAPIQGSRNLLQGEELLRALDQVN

With `CC(C)(C)CC(C)(C)c1ccc(O)cc1`, the AC50 in test [1] is 50 µM (active); in test [14] it was 25.9 µM (active). For the same compound, the call in [2], in [3], in [4], in [5], in test [6] and in test [7] was inactive. Further, the compound was classed as inactive in test [8], in test [9], in test [10], in test [11], in test [12] and in test [13]. Further, the outcome in test [15], in [16], in test [17], in [18] and in [19] was inactive.

Consider `ClC1(Cl)C2(Cl)C3(Cl)C4(Cl)C(Cl)(Cl)C5(Cl)C3(Cl)C1(Cl)C5(Cl)C24Cl` (stereo not drawn), for which the result in test [1], in [2], in test [3], in test [4], in [5] and in [6] was inactive. Moreover, the compound was called inactive in test [7], in test [8], in [9], in test [10], in test [11] and in [20]. Moreover, the result in test [12], in test [13], in [14], in test [15], in [16] and in test [17] was inactive. Moreover, the result in test [18] and in [19] was inactive.

Regarding `COc1cc(-c2ccc(N)c(OC)c2)ccc1N`, the AC50 is 38.3 µM (active) and 50 µM (active) in test [1]; 57.4 µM (active) in test [2]; 50 µM (active) in test [5]; 75 µM (active) in test [6]; 42.7 µM (active) in test [8]; 39.4 µM (active) and 34.4 µM (active) in test [10]. For the same compound, the AC50 in [20] is 86.9 µM (active); in test [14], 42.3 µM (active); in test [15], 50 µM (active); in test [17] it was 79.7 µM (active); in [19], 50 µM (active). Besides, the result in test [2], in test [3], in test [4], in [5], in test [6] and in test [7] was inactive. The call in test [8], in test [9], in [11], in [20], in [12] and in [13] was inactive. Besides, the outcome in [14], in test [15], in [16], in [17], in test [18] and in test [19] was inactive.

A word on the AC50: it is the concentration at which the activity in the assay is half-maximal.
